From PubChem BioAssay (NCATS) come the findings set out here.

The nature of assay [1]: qHTS profiling of the MIPE4 collection as inhibitors of Plasmodium falciparum (3D7) proliferation (AID 743344).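 Note: scaled between DMSO vehicle wells and 0.29 µM artemisinin as full inhibition.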 Conditions: P. falciparum 3D7 in erythrocytes, SYBR Green DNA fluorescence, 72 h; at 28.5 µM unless noted. In short, it runs like this:
(§1)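 Erythrocytes infected with P. falciparum (0.3% parasitemia, 2.5% hematocrit) incubated with compounds 72 h at 37 C, 5% CO2. Lysis with saponin/Triton buffer containing SYBR Green I, overnight at room temperature in the dark; DNA fluorescence (485/535 nm) normalised to 0.29 uM artemisinin and DMSO.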
On the technique in general: qHTS replaces the single test concentration by a dilution series.

Assay [2] in a line: qHTS profiling of the MIPE4 collection as inhibitors of Plasmodium falciparum (DD2) proliferation (AID 743345). Conditions: P. falciparum Dd2 in erythrocytes, SYBR Green DNA, 72 h; at 28.5 µM unless noted. In short, it runs like this:
as §1

The nature of assay [3]: qHTS profiling of the MIPE4 collection as inhibitors of Plasmodium falciparum (DD2) proliferation (Rep 2) (AID 743346). Conditions: P. falciparum Dd2 in erythrocytes, SYBR Green DNA, 72 h; at 28.5 µM unless noted. In outline: as §1
Assay [4] can be described thus: qHTS profiling of the MIPE4 collection as inhibitors of Plasmodium falciparum (HB3) proliferation (AID 743347).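 Note: plate controls were DMSO vehicle wells for no effect and artemisinin wells for full effect.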 Conditions: P. falciparum HB3 in erythrocytes, SYBR Green DNA, 72 h; at 28.5 µM unless noted. In short, it runs like this:
as §1

The nature of assay [5]: High-throughput drug toxicity screening in the BPDCN cell line Gen2.2 (AID 1224824). Conditions: Gen2.2 BPDCN cells; at 45.8 µM (top of the series) unless noted. In outline: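 Seed 500 exponentially growing Gen2.2 cells/well; add compounds by pin tool; incubate 48 h, 37 °C, 5% CO2; add CellTiter-Glo, 15 min RT; read luminescence. % activity vs DMSO (100%) and bortezomib (0%).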

The nature of assay [6]: High-throughput drug toxicity screening in the BPDCN cell line Cal-1 (AID 1224825). Conditions: Cal-1 BPDCN cell viability, qHTS; at 45.8 µM (top of the series) unless noted. In short, it runs like this: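 Cal-1 cells, 500 per well in phenol-red-free RPMI with 10% FBS, exposed to compounds for 48 hours at 37C, 5% CO2. Viability read by CellTiter-Glo luminescence; percent activity normalized to DMSO (100%) and 9.2 uM bortezomib final (0%).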

Assay [7] can be described thus: qHTS assay for measurement of the activity of small molecule inhibitors on Zika virus induced Caspase-3 activity in human iPSC derived neural progenitor cells (hNPCs) (AID 1224857; active = well fitted curve in the direction sought with a large enough effect; an effect the other way counts as inactive or inconclusive; note: nearly all actives have a fitted effect of over 65% in size; note: potency is the fitted concentration of half-maximal effect). In outline:
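Caspase-3/7 induction by a 6-hour ZIKV infection was quantified with a luminescent Caspase-Glo 3/7 reagent incubated 30 minutes at room temperature. Compounds were preincubated with hNPCs for 1 hour; inhibition was calculated against uninfected and infected control wells.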

A short description of assay [8]: qHTS assay for measurement of the activity of small molecule inhibitors on Zika virus induced Caspase-3 activity in human astrocytoma cells (AID 1224859; active = well fitted curve in the direction sought with a large enough effect; an effect the other way counts as inactive or inconclusive;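 note: plate controls were ZIKV-infected untreated cells for no effect and uninfected cells for full effect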). In short, it runs like this: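 In SNB-19 cells plated at 250 cells/well and grown 16-20 h, compounds were applied 1 h before ZIKV (2 FFU/cell). Six hours later caspase-3/7 luminescence was recorded.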
A short description of assay [9]: qHTS Screen of the MIPE 4.0 Collection Against Ewings Sarcoma (TC71) (AID 1259253; active = well fitted curve in the direction sought with a large enough effect; an effect the other way counts as inactive or inconclusive; note: nearly all actives have a fitted effect of over 40% in size; note: potency is the fitted concentration of half-maximal effect). In short, it runs like this:
(§2)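 Viability screen: 48 h incubation at 37C, 95% humidity, 5% CO2 with serially titrated compound, followed by CellTiter-Glo readout.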

A short description of assay [10]: qHTS Screen of the MIPE 4.0 Collection Against Ewings Sarcoma (EW8) (AID 1259255; active = well fitted curve in the direction sought with a large enough effect; an effect the other way counts as inactive or inconclusive; note: nearly all actives have a fitted effect of over 35% in size; note: potency is the fitted concentration of half-maximal effect;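 for viability: 100% = DMSO-treated cells and 0% = medium-only wells without cells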). In short, it runs like this:
as §2

The nature of assay [11]: qHTS Screen of the MIPE 4.0 Collection Against Ewings Sarcoma (TC32) (AID 1259256; active = well fitted curve in the direction sought with a large enough effect; an effect the other way counts as inactive or inconclusive; note: potency is the fitted concentration of half-maximal effect; nearly all actives have a fitted effect of over 45% in size). In short, it runs like this: as §2
A short description of assay [12]: qHTS profiling for inhibitors of Plasmodium falciparum (HB3) proliferation (AID 743324; active = well fitted curve in the direction sought with a large enough effect; an effect the other way counts as inactive or inconclusive;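 note: 100% = DMSO vehicle wells and 0% = artemisinin-treated control wells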). Conditions: Plasmodium falciparum HB3 blood-stage proliferation; at 28.7 µM (top of the series) unless noted. In short, it runs like this: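 P. falciparum HB3 grown in erythrocytes (0.3% parasitemia, 2.5% hematocrit final) with compound for 72 h at 37 C, 5% CO2. Parasite DNA detected by SYBR Green after saponin/triton lysis overnight; normalized to 0.29 uM artemisinin and DMSO.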

Assay [13] can be described thus: Identifying Small Molecule Inhibitors of Pancreatic Cancer Stem Cells (A2780, Spheroid) (AID 1259357; active = well fitted curve in the direction sought with a large enough effect; an effect the other way counts as inactive or inconclusive;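 note: compound exposure lasted 48 h before the ATP luminescence read; 100% = DMSO treated cells and 0% = wells without cells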). Conditions: Potency: A2780 spheroid viability. In outline:
(§3)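 After a 4 h attachment period, compounds were pinned into wells and cultures held 48 h under standard incubator conditions. Viability was then measured as CellTiter-Glo luminescence following 10 min at room temperature.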

A short description of assay [14]: Identifying Small Molecule Inhibitors of Pancreatic Cancer Stem Cells (SN12C, Adherent) (AID 1259358; active = well fitted curve in the direction sought with a large enough effect; an effect the other way counts as inactive or inconclusive;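 note: cell survival measured after 48 h of compound exposure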). In short, it runs like this: (§4)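 Monolayer and spheroid cultures are compared. Spheroids form over 14 days in stem cell medium on hydrogel-coated low-attachment plates, then are exposed to compound for 48 h before CellTiter-Glo luminescence.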
The nature of assay [15]: qHTS Screen of the MIPE 4.0 Collection Against Ewings Sarcoma (RDES) (AID 1259252; active = well fitted curve in the direction sought with a large enough effect; an effect the other way counts as inactive or inconclusive; note: potency is the fitted concentration of half-maximal effect; nearly all actives have a fitted effect of over 35% in size). In short, it runs like this:
as §2

The nature of assay [16]: Identifying Small Molecule Inhibitors of Pancreatic Cancer Stem Cells (SN12C, Spheroid) (AID 1259360; active = well fitted curve in the direction sought with a large enough effect; an effect the other way counts as inactive or inconclusive; note: potency is the fitted concentration of half-maximal effect). Conditions: Potency: SN12C spheroid viability. In short, it runs like this: as §3
Assay [17] is described as follows: Identifying Small Molecule Inhibitors of Pancreatic Cancer Stem Cells (A278, Adherent) (AID 1259361; active = well fitted curve in the direction sought with a large enough effect; an effect the other way counts as inactive or inconclusive;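 note: viability read after 48 h compound exposure; nearly all actives have a fitted effect of over 35% in size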). In short, it runs like this: as §4
Assay [18] is described as follows: Identifying Small Molecule Inhibitors of Pancreatic Cancer Stem Cells (Panc1, Adherent) (AID 1259362; active = well fitted curve in the direction sought with a large enough effect; an effect the other way counts as inactive or inconclusive;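 note: compound exposure lasted 48 h before the viability read; plate controls were DMSO-treated cells for no effect and cell-free media wells for full effect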). Conditions: Potency: viability. In outline:
as §3

Records with an inconclusive call do not appear. The source made the active and inactive calls. Unless noted, the rule behind the calls is not given here.

Take `Cc1cnc(Nc2cccc(CN3CCOCC3)c2)nc1Nc1cccc(S(=O)(=O)NC(C)(C)C)c1`: in assay [1], the parasite growth, % of DMSO control is 4.05%. In assay [2], the parasite growth remaining, % of DMSO control (lower = more inhibition) stood at 8.36%. In addition, the parasite growth, % of control (lower = inhibition) in assay [3] is 17.3%. The compound further gave a growth, % of control in [4] of 7.02%. Further, the cell viability, % of control (lower = more cytotoxic) in assay [5] was determined as 14%. Further, the viability (% of control) in assay [6] amounted to 3.36%. For the same compound, the Potency result in assay [7] and in assay [8] was “inactive” each time. The values for the Potency in assay [9], in assay [10] and in assay [11] were 2.35 µM (active), 2.64 µM (active) and 1.87 µM (active), respectively.
As to `CN1N=C(N)c2cn([C@@H]3O[C@H](COP(=O)(O)O)[C@@H](O)[C@@H]3O)c3ncnc1c23`, the parasite growth remaining, % of DMSO control (lower = more inhibition) in [2] came out at 100%. In [3], the parasite growth, % of control (lower = inhibition) amounted to 67.6%. Also, the growth, % of control in [4] stood at 98.6%. Moreover, the cell viability, % of control (lower = more cytotoxic) in assay [5] was 199%. The viability (% of control) in [6] was found to be 76.2%. Moreover, the Potency entry in assay [7] and in assay [8] was “inactive” each time. Besides, the figures for the Potency in assay [9] and in assay [10] were 7.43 µM (active) and 13.2 µM (active), respectively.
Regarding `CCN(CCO)CCCOc1ccc2c(Nc3cc(CC(=O)Nc4cccc(F)c4)[nH]n3)ncnc2c1`, the parasite growth, % of DMSO control in assay [1] was determined as 9.18%. Besides, the parasite growth remaining, % of DMSO control (lower = more inhibition) in [2] was 11.6%. The parasite growth, % of control (lower = inhibition) in assay [3] worked out at 17.8%. The compound further had a growth, % of control in assay [4] of 6.77%. In addition, the cell viability, % of control (lower = more cytotoxic) in [5] is 90.4%. The viability (% of control) in assay [6] stood at 15.3%. The Potency result in assay [7] and in [8] was “inactive” in each case. The values for the Potency in [9] and in assay [10] were 0.166 µM (active) and 0.0833 µM (active), respectively.
In assay [12], `CNC(=O)c1cc(COc2nnc(Nc3ccc(Cl)cc3)c3ccoc23)ccn1` gave a remaining proliferation (% of control), lower = more inhibition of 28.7%. The parasite growth, % of DMSO control in [1] worked out at 40.5%. The parasite growth remaining, % of DMSO control (lower = more inhibition) in assay [2] stood at 79.6%. The parasite growth, % of control (lower = inhibition) in assay [3] amounted to 52.9%. This compound also yielded a growth, % of control in assay [4] of 48.2%. Further, the cell viability, % of control (lower = more cytotoxic) in [5] was 159%. Further, the viability (% of control) in assay [6] is 92.9%. The Potency result in [7], in assay [8], in [9], in assay [10], in assay [13] and in [14] was “inactive” throughout.
`O=C1CCCC(=O)C1C(=O)c1ccc(C(F)(F)F)cc1[N+](=O)[O-]` came in with a parasite growth, % of DMSO control in [1] of 90.1%. Besides, the parasite growth remaining, % of DMSO control (lower = more inhibition) in assay [2] turned out to be 103%. Besides, the parasite growth, % of control (lower = inhibition) in assay [3] stood at 114%. Moreover, in assay [4], the growth, % of control came out at 93.4%. Besides, the cell viability, % of control (lower = more cytotoxic) in assay [5] was determined as 124%. For the same compound, the viability (% of control) in assay [6] was 101%. Moreover, the Potency entry in [7], in assay [8] and in [10] was “inactive” throughout. Moreover, in assay [9], the Potency was 23.5 µM (active).
Regarding `Cc1nc(C(=O)NCC(=O)O)c(O)c2ccc(Oc3ccccc3)cc12`, in [1], the parasite growth, % of DMSO control is 86.9%. Also, the parasite growth remaining, % of DMSO control (lower = more inhibition) in [2] came out at 95.5%. The parasite growth, % of control (lower = inhibition) in [3] was determined as 67.9%. This compound also showed a growth, % of control in [4] of 69.9%. In addition, the cell viability, % of control (lower = more cytotoxic) in [5] was found to be 54.1%. In addition, the viability (% of control) in assay [6] was 115%. The Potency result in [7], in assay [8], in assay [9] and in [10] was “inactive” each time.
In turn, `O=C(O)C1=NC(C(=O)O)CC(C=CN2c3cc(O)c(OC4OC(CO)C(O)C(O)C4O)cc3CC2C(=O)O)=C1` (configuration not stated) showed a parasite growth, % of DMSO control in [1] of 93%. In [2], the parasite growth remaining, % of DMSO control (lower = more inhibition) was found to be 104%. Further, the parasite growth, % of control (lower = inhibition) in [3] came to 76.3%. This compound gave a growth, % of control in [4] of 92%. Besides, the cell viability, % of control (lower = more cytotoxic) in [5] came to 267%. Further, the viability (% of control) in assay [6] was determined as 136%. Further, the Potency result in assay [7], in [8], in assay [9] and in assay [10] was “inactive” each time.
`C[C@@H](N)c1ccc(C(=O)Nc2ccnc3[nH]ccc23)cc1` gave a parasite growth, % of DMSO control in assay [1] of 49.7%. Besides, in assay [2], the parasite growth remaining, % of DMSO control (lower = more inhibition) came to 78.2%. Moreover, in [3], the parasite growth, % of control (lower = inhibition) came out at 49.3%. Besides, in assay [4], the growth, % of control amounted to 67.7%. The cell viability, % of control (lower = more cytotoxic) in [5] came to 6.34%. In addition, the viability (% of control) in assay [6] is 12.2%. Besides, the Potency was 26.4 µM (active) in assay [7] and 18.7 µM (active) in [15]. In addition, the Potency result in assay [8] is “inactive”.
Regarding `COc1ccc2c(c1)CC[C@H]1[C@@H]2CC[C@]2(C)[C@@H](NCCCCCCN3C(=O)C=CC3=O)CC[C@H]12`, in [2], the parasite growth remaining, % of DMSO control (lower = more inhibition) came out at 95.3%. The cell viability, % of control (lower = more cytotoxic) in assay [5] stood at 154%. The viability (% of control) in assay [6] was found to be 43%. For the same compound, the Potency result in [7], in [8], in [10] and in assay [18] was “inactive” throughout. Further, the Potency in assay [9] was 16.6 µM (active); in assay [16], 20.9 µM (active). For the same compound, in [17], the IC50 (viability decrease) was 20.9 µM (active).
